# In all, about 33,000 sequences were measured (“E-score (-0.5 to 0.5)”: median about -0.035, highest 2% from about 0.34 on). The list comes from a sample in which the highest values are over-represented; it also holds similar and randomly drawn sequences.
# Target: T1, Mot3 (UniProt P54785)
# T1 sequence: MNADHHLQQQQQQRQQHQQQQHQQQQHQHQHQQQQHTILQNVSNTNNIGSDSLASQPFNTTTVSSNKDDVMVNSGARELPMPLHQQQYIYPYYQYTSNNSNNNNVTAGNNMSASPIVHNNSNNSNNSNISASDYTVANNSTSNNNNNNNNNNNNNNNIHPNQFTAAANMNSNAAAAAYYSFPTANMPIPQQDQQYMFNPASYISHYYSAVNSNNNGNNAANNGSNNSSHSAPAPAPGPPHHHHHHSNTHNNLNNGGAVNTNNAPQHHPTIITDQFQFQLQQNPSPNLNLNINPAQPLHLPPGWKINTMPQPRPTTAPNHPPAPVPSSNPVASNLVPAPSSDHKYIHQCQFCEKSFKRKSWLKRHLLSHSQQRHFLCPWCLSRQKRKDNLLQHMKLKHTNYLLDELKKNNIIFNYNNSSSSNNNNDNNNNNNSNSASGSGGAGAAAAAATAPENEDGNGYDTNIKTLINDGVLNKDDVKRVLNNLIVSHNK
# Test: PBM E-score (8-mer binding enrichment) (E-score (-0.5 to 0.5)); higher = stronger / more preferred TF binding
# Conditions: protein concentration: 200 nM; construct: GST-full length
# Summary of the method: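 Yeast transcription factors, full-length or as DNA-binding domains, were expressed with a GST tag using PURExpress in vitro transcription/translation. At about 100-200 nM they were applied to universal all-10-mer Agilent arrays, double-stranded by primer extension on fresh or once-stripped slides. Fluorescent anti-GST detected bound protein, and masliner normalised the scans. E-scores for ungapped eight-base words, pooled with reverse complements, came from the Universal PBM Analysis Suite.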
row,Sequence,PBM E-score
1,CACAGGCG,0.277
2,AATGTACA,0.292
3,CGAAGGAG,-0.225
4,CACGTTCG,0.00382
5,ATAACACA,0.332
6,CGACTAGA,-0.0287
7,ATGGGGAG,-0.135
8,TCTGTAAA,0.231
9,AGTGTAAA,0.28
10,GCCTTAAA,0.349
11,CGGAACTC,-0.29
12,AGGAACTG,0.413
13,AACATGAT,0.349
14,CGATAGCA,-0.159
15,CCTTTACC,0.102
16,TATTACAA,0.297
17,TAGGGGGA,-0.264
18,AACACACA,0.34
19,CCTTTACG,0.172
20,CACACACA,0.249
21,CTAGCACC,-0.0791
22,ATTACAAT,0.299
23,AGCACGCG,0.17
24,AGTACATG,0.289
25,CATTTCGG,-0.063

row,Sequence,PBM E-score
1,GCAGGAAC,0.463
2,AGGAAATA,0.368
3,GCACTTAA,0.133
4,ACCAGGCA,0.446
5,TGTCGACA,0.111
6,CATTCTCA,0.0726
7,GGGGCACC,-0.152
8,AAGCAACG,0.0783
9,AGGAGGCG,-0.163
10,CCTATTGA,0.124
11,ACCCGTCA,-0.239
12,GTTACGCA,0.207
13,CACGTGTA,0.383
14,AATGTAAT,0.377
15,CCAGAACG,-0.0663
16,TAGTGTAA,0.206
17,ACACGGTG,0.335
18,CACAATCG,0.018
19,GGTAGAGA,-0.198
20,AGTCCGAT,-0.158
21,AGCAGGGA,-0.167
22,ACACGATC,0.347
23,TCTAGACA,0.167
24,TCTCAGAA,-0.0878
25,ACCTTCCT,0.0149

row,Sequence,PBM E-score
1,ACGCAAGG,0.153
2,CGTACACG,0.226
3,ATACAGGA,0.173
4,ACGGAACT,-0.186
5,CGGGAAAC,-0.0422
6,GAGAGGCA,0.239
7,AGGGCATC,-0.163
8,GGTGTTAA,0.28
9,AATGTAGG,0.191
10,TCCTCCAA,-0.0985
11,CCCTTAAA,-0.00813
12,CCAAGCGG,-0.135
13,TAAATACA,0.366
14,AGCTGAAC,-0.255
15,GGAGGCAC,0.474
16,TATTAACA,0.359
17,CCTCTTCA,-0.171
18,TGCAGACA,0.0246
19,CGCTCCAC,-0.234
20,TACATGAA,0.375
21,CGCAGGAA,0.356
22,GATTACTA,0.122
23,CGGTACCG,-0.156
24,ATAGGCAC,0.491
25,CGTTACAC,0.274

row,Sequence,PBM E-score
1,ATTGCCCA,0.0652
2,CGAATGAC,0.186
3,CAAGGAAA,0.317
4,AATGTCTG,-0.0738
5,CTAGGCAA,0.474
6,CGGGGGGC,-0.295
7,CTTGCCTA,0.488
8,GTTACAAA,0.223
9,ACCTCATG,-0.175
10,CCAAAGGC,0.145
11,ACAACATA,0.307
12,GCTACACA,0.253
13,CGCGCCAA,-0.0132
14,GTAGGATA,0.185
15,CCTTGTAA,0.392
16,AACACGCA,0.326
17,AAACATGG,0.222
18,CCATTGAA,0.0844
19,TAATTACA,0.372
20,TCCAGGAA,0.316
21,TTGTAAAA,0.321
22,AACCATTA,0.117
23,AAACTGAA,0.0399
24,ACGGCAAT,0.0994
25,TAAAGCTA,0.19

row,Sequence,PBM E-score
1,CTTACCTA,0.175
2,AATCAGGT,0.153
3,ACACCCCG,-0.336
4,ATTCTGAG,0.0253
5,ATCAGGTA,0.256
6,CTTGGCAC,-0.0521
7,AATACACC,0.271
8,ACCTGTCA,-0.0178
9,CACGGATG,0.0568
10,CTACAGAC,0.0592
11,AGTGCCGC,-0.373
12,TATACACA,0.364
13,CATGTTGC,0.297
14,TACAGCGA,-0.184
15,CTGTGTGA,0.181
16,ATACACAT,0.3
17,ATGCCTTC,0.36
18,CTCAGGAA,0.335
19,TCGTGCCA,-0.155
20,GTACCTAC,0.405
21,AGGAAAGA,0.282
22,GTTGCCCA,0.103
23,ATATGACG,0.0195
24,AACCGACA,0.0529
25,CTTGTGTA,0.333

row,Sequence,PBM E-score
1,AATTAAAT,0.124
2,CTCTTTAC,0.177
3,ATTTGTAA,0.244
4,AAGCAGAC,-0.0963
5,CTACATTC,0.0249
6,GTCATGCA,0.0879
7,CGGCTTCA,-0.131
8,AGGCAAAT,0.479
9,AACAGGAA,0.416
10,GCCCGATA,-0.181
11,CTACACTC,0.0954
12,AGGCAATG,0.476
13,GGGAACTA,-0.0385
14,CCTAGGCC,-0.0992
15,ATGTAAAC,0.414
16,CACAGACC,0.0761
17,CCCTGAAA,-0.0551
18,CCATCTGC,-0.272
19,GCATTAGA,-0.0607
20,GTAAGGAC,-0.194
21,TATAGGGA,-0.0815
22,ATTACAGA,0.24
23,AGCATCCT,-0.268
24,AGAGAAAA,-0.0157
25,CTTGTAAC,0.281

row,Sequence,PBM E-score
1,CGCAGCCC,-0.265
2,CCAAGACG,-0.236
3,ATACACAA,0.324
4,GACCTACA,0.045
5,ACGTGTAT,0.356
6,CGCATGTC,0.146
7,GGTTAAAA,0.194
8,TATTTCAA,0.159
9,ATTGGCAC,-0.068
10,ACAAGGCA,0.449
11,GTTTCCAA,-0.12
12,ACGGTACG,-0.0434
13,GACTGTAA,0.147
14,AGCGTGCC,0.343
15,GGTGCCAA,-0.14
16,TGCCTGAA,0.48
17,CCTGTAAC,0.295
18,AACACGGC,0.257
19,CCGTGTTC,0.27
20,AGTTTACA,0.363
21,GCCGTTAC,-0.13
22,CACAGGAG,0.0555
